This is an account of results in PubChem BioAssay (EPA / NIEHS).

Activity calls are given as the source filed them. How the source made its calls: active means hit-call score of the fitted dose curve at least 0.9, where 1 is the maximum; inactive means score below 0.9.

The test is described as follows: STM_H9_CystineISnorm_perc: Stemina devTOX quickPredict H9 human embryonic stem cell (hESC)-based Assay for Cystine (CYSS) Metabolite Biomarker, Normalized (AID 2283713). The source says: STM_H9_secretome utilizes undifferentiated H9 cells to measure relative changes in two metabolites, ornithine (ORN) and cystine (CYSS) in the secretome, targeting a critical drop in the ORN/CYSS ratio as a biomarker for developmental toxicity.STM_H9_CystineISnorm_perc is one of 10 components calculated in the STM_H9_secretome assay. It measures the integrated area of the endogenous cystine normalized to the spiked-in isotopically labeled standard and to the median value of the 0.1% DMSO neutral control treatment using UPLC-HRMS technology.Data from the assay component STM_H9_CystineISnorm_perc was analyzed at the assay endpoint STM_H9_CystineISnorm_perc in the positive analysis fitting direction relative to DMSO as the negative control and baseline of activity. Using a type of binding reporter, gain or loss-of-signal activity can be used to understand relative metabolite change.
H9 hESCs maintained in a pluripotent state were exposed to test compound for 72h with chemical replenishment with media replacement every 24h. Cell-conditioned media from the final 24-h treatment period was collected for analysis of the targeted biomarker, and cell viability of the corresponding cell layer was assessed. The chemical library was tested in blinded fashion. Each test plate included 1uM Methotrexate (MTX; Selleck Chemicals, Houston, Texas) as a positive reference, 5 nM MTX as a negative reference, 0.1% DMSO as the neutral (vehicle) control, and sample-level media blanks.H9 cell-conditioned media from the final 24-h treatment period was collected for analysis of the targeted biomarker and cell viability was measured from the corresponding cell layer. Cell viability was measured using the CellTiter-Fluor assay (Promega, Madison, Wisconsin) based on proteolytic cleavage of a substrate to fluorescent signal proportional to the number of living cells. The cell viability Relative Fluorescence Unit (RFU) was background corrected and normalized to mean RFU of the neutral control (0.1% DMSO). The collected H9-cell-conditioned media samples were processed for targeted biomarker analysis as described (Palmer et al., 2013). Briefly, spent media samples were deproteinized (40% acetonitrile) and processed for UPLC-HRMS. Data acquisition was performed using 4 separate UPLC-HRMS systems, consisting of an Agilent 1290 Infinity LC system (Agilent Technologies) interfaced with an Agilent high-resolution mass spectrometer (models G6520A, G6520B, G6530A, and G6224A). A Waters Acquity UPLC BEH Amide column (2.1mm x 50mm, 1.7lm particle size; Waters, Milford, Massachusetts) maintained at 40C was applied for separation of metabolites using a 6.5min solvent gradient with 0.1% formic acid in water and 0.1% formic acid in acetonitrile (1.0ml/min flow rate). Data were acquired using MassHunter Acquisition software (version B 04.00, Agilent Technologies). The extracted ion chromatogram (EIC) areas for ORN, CYSS, and their respective spike-in C13-standards were determined using the Agilent MassHunter Quantitative Analysis software, version B.05.00 or newer (Agilent Technologies), and data were normalized as described in Palmer et al. (2017).
The term AC50 denotes the concentration giving half of the maximal activity seen. For the molecule `C[C@]12C[C@H](O)[C@H]3[C@@H](CCC4=CC(=O)CC[C@@]43C)[C@@H]1CC[C@@H]2C(=O)CO`, the AC50 is 81.5 µM (active).

With `O=C(c1ccc(O)cc1O)c1ccc(O)cc1O`, the AC50 was 18.5 µM (active). Consider `CC(C)(C)[C@@H](O)[C@@H](Cc1ccc(Cl)cc1)n1cncn1`, for which the outcome was inactive. `CN(C)C(=O)Nc1ccc(Cl)c(Cl)c1`: the AC50 was 70.5 µM (active). As to `OB(O)O`, the result was inactive. The same measure, in the same setting: the value for `COC(=O)c1ccccc1C(=O)O` was “inactive”. For the molecule `C=CCOC(Cn1ccnc1)c1ccc(Cl)cc1Cl` (stereo not given), the result was inactive. Turning to `C#CCOC(=O)[C@@H](C)Oc1ccc(Oc2ncc(Cl)cc2F)cc1`, the half-maximal activity concentration (AC50) was 11.1 µM (active).

In the case of `Cc1nn(C)c(Oc2ccccc2)c1C=NOCc1ccc(C(=O)OC(C)(C)C)cc1`, the AC50 is 0.128 µM (active).

`Oc1ccc(C(c2ccc(O)cc2)C(Cl)(Cl)Cl)cc1`: the result was inactive. In the case of `S=C([S-])NCCNC(=S)[S-].[Mn+2]`, the result was inactive. As to `COC(=O)CSc1cc(N=c2sc(=O)n3n2CCCC3)c(F)cc1Cl`, the AC50 is 83 µM (active).

In the case of `CCN(Cc1c(F)cccc1Cl)c1c([N+](=O)[O-])cc(C(F)(F)F)cc1[N+](=O)[O-]`, the outcome was inactive. For `COC(=O)c1ccc(I)cc1S(=O)(=O)NC(=O)Nc1nc(C)nc(OC)n1`, the outcome was inactive. With `CC(C)CCCCCCc1ccc(O)cc1`, the AC50 is 70 µM (active). Regarding `O=C(Nc1ccc([N+](=O)[O-])cc1Cl)c1cc(Cl)ccc1O`, the outcome was inactive.

For `CCCCOC(=O)C(C)Oc1ccc(Oc2ccc(C(F)(F)F)cn2)cc1` (stereo not given), the result was inactive. Consider `S=C(S)NCCNC(=S)S.[Mn+2].[S-]C([S-])=NCCN=C([S-])[S-].[Zn+2]`, for which the result was inactive. The same measure, in the same setting: for `N[C@@H](Cc1cc(I)c(Oc2ccc(O)c(I)c2)c(I)c1)C(=O)O` the value was “inactive”. Take `CCOC(=O)C(C)Oc1ccc(Oc2cnc3cc(Cl)ccc3n2)cc1` (stereo not given): the AC50 is 9.92 µM (active). For `N#CSCSc1nc2ccccc2s1`, the AC50 is 15.2 µM (active). Regarding `CCCCOC(=O)[C@@H](C)Oc1ccc(Oc2ccc(C(F)(F)F)cn2)cc1`, the AC50 is 42.8 µM (active). On to `CSC(=O)c1cccc2nnsc12`, for which the AC50 was 81.4 µM (active). Same read-out and setting: for `CCCCC(CC)COC(=O)c1ccccc1C(=O)O` (stereo not given) the value was 250 µM (active). `CCCCCOC(=O)COc1cc(N2C(=O)C3=C(CCCC3)C2=O)c(F)cc1Cl`: the outcome was inactive. Take `CCSC(=O)N(CC(C)C)CC(C)C`: the result was inactive. As for `CCNc1nc(N)nc(Cl)n1`, the outcome was inactive. In the case of `CC(C)(c1ccc(O)cc1)c1ccc(O)cc1`, the result was inactive. Consider `CCCN(CCC)c1c([N+](=O)[O-])cc(C(F)(F)F)c(N)c1[N+](=O)[O-]`, for which the result was inactive. On to `O=C(O)C1(C(=O)Nc2ccc(Cl)cc2Cl)CC1`, for which the outcome was inactive.
